For 20 compounds, Potency results are on record in PubChem BioAssay (Tox21).

Test [1] can be described thus: qHTS assay to identify small molecule antagonists of the thyroid receptor (TR) signaling pathway (AID 743065). Note: nearly all actives have a fitted effect of over 55% in size. Note: potency is the fitted concentration of half-maximal effect. The essentials: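 GH3.TRE-Luc rat pituitary cells carrying two TR response elements driving luciferase were plated for 4 h, given compound plus 1 nM T3 (final), and incubated 23.5 h at 37 C. ONE-Glo luminescence measured reporter inhibition; CellTiter-Fluor fluorescence tracked cytotoxicity.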

Test [2] relates to thyroid hormone receptor (rat, GH3 cells). The experiment in a line: qHTS assay to identify small molecule agonists of the thyroid receptor (TR) signaling pathway (AID 743066; calls by dose curve). (In general: qHTS replaces the single test concentration by a dilution series.)
For test [3], the target named is Estrogen receptor (Homo sapiens) (UniProt P03372). Put plainly: qHTS assay to identify small molecule antagonists of the estrogen receptor alpha (ER-alpha) signaling pathway (AID 743069; active = well fitted curve in the direction sought with a large enough effect in the signal ratio in the repeat runs, not every such curve was filed as active; inconclusive = weak or mixed curves, or effect the other way; inactive = no such curve, though single readings can be large or run the other way; the % refers to the signal ratio; note: potency is the fitted concentration of half-maximal effect). An outline of the steps: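 Screening used a UAS-driven beta-lactamase reporter integrated into HEK293 cells expressing ER-alpha, stimulated with 17beta-estradiol alongside test compounds over 18 hr at 37C; signal came from LiveBLAzer B/G FRET fluorescence.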
Chain of Estrogen receptor (Homo sapiens) (P03372 whole entry, looked up): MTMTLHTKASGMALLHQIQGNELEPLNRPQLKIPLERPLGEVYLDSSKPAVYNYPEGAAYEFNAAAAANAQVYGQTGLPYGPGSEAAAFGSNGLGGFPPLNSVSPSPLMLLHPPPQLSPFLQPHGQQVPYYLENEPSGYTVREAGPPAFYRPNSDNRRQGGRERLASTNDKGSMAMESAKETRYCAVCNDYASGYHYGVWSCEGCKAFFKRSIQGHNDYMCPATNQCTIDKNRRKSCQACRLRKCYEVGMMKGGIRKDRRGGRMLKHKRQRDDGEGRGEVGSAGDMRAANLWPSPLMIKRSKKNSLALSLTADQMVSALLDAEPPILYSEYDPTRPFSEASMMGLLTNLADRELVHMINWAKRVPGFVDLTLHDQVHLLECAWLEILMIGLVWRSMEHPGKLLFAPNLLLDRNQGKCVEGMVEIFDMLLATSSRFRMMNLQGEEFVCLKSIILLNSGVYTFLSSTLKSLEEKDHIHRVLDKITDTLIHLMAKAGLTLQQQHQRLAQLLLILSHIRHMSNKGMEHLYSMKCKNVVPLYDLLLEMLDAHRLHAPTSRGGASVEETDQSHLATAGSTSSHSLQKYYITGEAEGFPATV

Test [4] can be described thus: qHTS assay to identify small molecule antagonists of the estrogen receptor alpha (ER-alpha) signaling pathway - cell viability counter screen (AID 743074; calls by dose curve; note: nearly all actives have a fitted effect of over 45% in size; note: potency is the fitted concentration of half-maximal effect).
Test [5] concerns the target Estrogen receptor (Homo sapiens) (UniProt P03372). Put plainly: qHTS assay to identify small molecule agonists of the estrogen receptor alpha (ER-alpha) signaling pathway (AID 743075; calls by dose curve).
For test [6] the target is unchanged. Put plainly: qHTS assay to identify small molecule agonists of the estrogen receptor alpha (ER-alpha) signaling pathway using the BG1 cell line (AID 743079). Note: nearly all actives have a fitted effect of over 20% in size. Note: potency is the fitted concentration of half-maximal effect.
Test [7] is described as follows: qHTS assay to identify small molecule antagonists of the estrogen receptor alpha (ER-alpha) signaling pathway using the BG1 cell line (AID 743080; calls by dose curve;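 note: BG1 cells stimulated with 17beta-estradiol alongside compound; nearly all actives have a fitted effect of over 25% in size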; note: potency is the fitted concentration of half-maximal effect). The essentials: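 Seeding, 24 h rest, compound transfer from DMSO, 17beta-estradiol addition, 21.5 h incubation, CellTiter-Fluor (30 min, 37 C), then ONE-Glo (30 min, room temperature): this sequence was run on BG1-Luc-4E2 reporter cells.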

The target of test [8] is Aromatase (Homo sapiens) (UniProt P11511). Put plainly: qHTS assay to identify aromatase inhibitors (AID 743083). Note: nearly all actives have a fitted effect of over 55% in size. Note: potency is the fitted concentration of half-maximal effect.
Chain of Aromatase (Homo sapiens) (P11511 whole entry, looked up): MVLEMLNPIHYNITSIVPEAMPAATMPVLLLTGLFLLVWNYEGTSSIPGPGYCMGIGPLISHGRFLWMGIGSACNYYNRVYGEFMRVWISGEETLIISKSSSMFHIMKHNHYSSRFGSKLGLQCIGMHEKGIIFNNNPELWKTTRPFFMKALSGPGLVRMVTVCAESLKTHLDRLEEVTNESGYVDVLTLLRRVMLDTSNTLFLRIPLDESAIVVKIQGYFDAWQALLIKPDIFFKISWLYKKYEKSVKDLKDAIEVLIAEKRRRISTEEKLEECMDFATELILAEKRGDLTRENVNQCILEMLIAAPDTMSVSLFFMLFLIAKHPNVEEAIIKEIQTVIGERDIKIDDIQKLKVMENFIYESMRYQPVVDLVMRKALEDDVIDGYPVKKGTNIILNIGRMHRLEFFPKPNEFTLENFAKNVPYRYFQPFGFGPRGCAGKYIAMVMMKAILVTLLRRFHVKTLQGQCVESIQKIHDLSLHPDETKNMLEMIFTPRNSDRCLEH
The nature of test [9]: qHTS assay to identify small molecule antagonists of the estrogen receptor alpha (ER-alpha) signaling pathway using the BG1 cell line - cell viability counter screen (AID 743081).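 Note: compound given together with 17beta-estradiol as the ER stimulus; nearly all actives have a fitted effect of over 45% in size.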 Note: potency is the fitted concentration of half-maximal effect.
Test [10] can be described thus: qHTS assay to identify small molecule antagonists of the thyroid receptor (TR) signaling pathway - cell viability counter screen (AID 743064). Note: nearly all actives have a fitted effect of over 50% in size. Note: potency is the fitted concentration of half-maximal effect. The essentials: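 In-well cytotoxicity read by CellTiter-Fluor (30 min, 37 C) following 23.5 h exposure of GH3 cells bearing a TRE-luciferase sensor. Compounds were added alongside 1 nM (final) T3 to drive TR transactivation.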

Several values for one entry are separate records, joined by “and”; a condition that tells them apart may be missing. Equal entries are not always repeated. The source holds several records for some structures; these can differ, active in one and inactive in another. Activity calls are given as the source filed them. Unless noted, calls come from the whole dose curve; as a rule, active = well fitted curve in the direction sought with a large enough effect in the repeat runs; inconclusive = weak or mixed curves; inactive = no such curve, though single readings can be large; an effect the other way counts as inactive or inconclusive. Starred links: 1 amine or outer side, 2 acyl side, 3 side chain; linkers in the order of their positions; H or OH if unused. Positions of bridges follow the written chain, without caps; N, C: chain ends. Non-standard residues stand in square brackets, D forms with d. Residues, ends and D or L forms follow the SMILES beside them. Chains are numbered I, II in the order given. Actinocin(9to1) = Cc1c2oc3c(C)ccc(C(=O)[*:1])c3nc-2c(C(=O)[*:2])c(N)c1=O; NMeV = CN[C@H](C(=O)O)C(C)C; Sar = CNCC(=O)O
% is set by controls: 0 for no effect and ±100 for the full control effect.

Consider `CCC[C@H](N[C@@H](C)C(=O)N1[C@H](C(=O)O)C[C@@H]2CCCC[C@@H]21)C(=O)OCC`, for which the Potency result in test [1], in test [2], in test [3], in test [4], in [5] and in [6] was “inactive” each time. Further, the Potency result in [7] and in test [8] was “inactive” throughout.

In the case of `Oc1c(Cl)cc(Cl)cc1Sc1cc(Cl)cc(Cl)c1O`, the Potency in test [1] is 8.63 µM (active) [middle of 4 runs]; in test [3], 6.93 µM [inconclusive] (active) and 1.77 µM [inconclusive] (active); in [4] it was 21.9 µM (active) and 44.4 µM (active) and 27.5 µM (active); in test [7] it was 26.6 µM (active) and 48.6 µM (active); in test [8], 21.1 µM (active) and 15.4 µM (active) and 17.5 µM (active). Further, the Potency entry in test [2], in [5] and in test [9] was “inactive” each time.

Consider `CC(=O)OCCOCCOCCOC(C)=O`, for which the Potency result in test [1], in test [2], in [3], in [4], in test [5] and in test [6] was “inactive” in each case. The Potency result in test [7], in [9] and in test [8] was “inactive” throughout.

Take `Cc1cc(OCCOCC[N+](C)(C)Cc2ccccc2)ccc1C(C)(C)CC(C)(C)C`: the Potency in [1] is 13.3 µM (active) and 10.8 µM (active); in test [4] it was 15.1 µM (active) and 6.13 µM (active); in test [7], 26.6 µM (active); in test [8], 21.1 µM (active) and 30.5 µM (active). Moreover, the Potency entry in test [2], in [5] and in test [9] was “inactive” each time.

`CC(C)(O)CCC(C)(C)O`: the Potency result in test [1], in test [2], in [4], in [5], in [6] and in test [7] was “inactive” each time. For the same compound, the Potency result in test [9] and in test [8] was “inactive” each time.

Consider `C1COC(NC(C2CC2)C2CC2)=N1`, for which the Potency in test [1] was 29.8 µM (active). Besides, the Potency result in [2], in test [3], in test [4], in test [5], in test [7] and in test [9] was “inactive” in each case. Moreover, the Potency result in [8] was “inactive”.

With `CN(C)c1ccc2nc3ccc(=[N+](C)C)cc-3sc2c1`, the Potency in [10] is 15 µM (active) and 26.2 µM (active) and 54.5 µM (active); in [9], 18.8 µM (active) and 23.4 µM (active) and 54.5 µM (active). The Potency result in test [2] and in test [4] was “inactive” in each case.

On to `Cc1c2oc3c(C)ccc(C(=O)N[C@@H]4C(=O)N[C@H](C(C)C)C(=O)N5CCC[C@H]5C(=O)N(C)CC(=O)N(C)[C@@H](C(C)C)C(=O)O[C@@H]4C)c3nc-2c(C(=O)N[C@@H]2C(=O)N[C@H](C(C)C)C(=O)N3CCC[C@H]3C(=O)N(C)CC(=O)N(C)[C@@H](C(C)C)C(=O)O[C@@H]2C)c(N)c1=O` (I: T[dV]P[Sar][NMeV] / II: T[dV]P[Sar][NMeV]; ester I:1-I:C, II:1-II:C; linker I:N-II:N via Actinocin(9to1)), for which the Potency in [1] is 0.0042 µM (active); in test [3], 53.5 nM [inconclusive] (active) and 13.4 nM [inconclusive] (active); in [7], 84.1 nM (active) and 10.6 nM (active); in [9] it was 15 µM (active) and 13.3 µM (active); in test [8], 94.4 nM (active) and 1.7 nM (active). Moreover, the Potency result in [2] and in [5] was “inactive” in each case.

Regarding `CC(C)CCOCc1ccccc1`, the Potency entry in test [10], in [3], in test [4], in test [5], in test [6] and in test [7] was “inactive” throughout. The Potency result in test [9] and in test [8] was “inactive” each time.

Take `CCCCN(CCO)CCCC`: the Potency result in [1], in [2], in [4], in test [5], in [6] and in test [7] was “inactive” throughout. The Potency result in [9] and in test [8] was “inactive” each time.

On to `c1ccc2c(c1)-c1cccc3c1c-2cc1ccccc13`, for which the Potency entry in test [4], in test [6], in test [7], in test [9] and in test [8] was “inactive” throughout.

On to `CC(C)C(=O)c1c(C(C)C)nn2ccccc12`, for which the Potency result in test [1], in test [2], in test [9] and in [8] was “inactive” each time.

Regarding `COC(c1ccccc1)(c1ccccc1)[C@H](Oc1nc(C)cc(C)n1)C(=O)O`, the Potency entry in test [1], in test [2], in test [4] and in test [8] was “inactive” throughout.

As to `COc1ccc(COC(C)=O)cc1`, the Potency result in [1], in [2], in test [4], in test [9] and in test [8] was “inactive” each time.

On to `CC(=O)OCC1=C(C(=O)O)N2C(=O)[C@@H](NC(=O)Cc3cccs3)[C@H]2SC1`, for which the Potency result in test [1], in test [2], in test [4], in test [9] and in test [8] was “inactive” throughout.

As to `Nc1ccc2cc3ccccc3cc2c1`, the Potency entry in test [1], in test [2], in test [9] and in test [8] was “inactive” throughout. The Potency in [6] was 9.86 µM (active) and 24.3 µM (active).

Turning to `CCCCCCCCCCCC[N+](C)(C)C`, the Potency is 9.66 µM (active) and 6.86 µM (active) and 7.7 µM (active) in test [1]; “inactive and 54.9 µM (active)” in test [4]; 60.9 µM (active) in test [9]; 24.3 µM (active) and 17.2 µM (active) and 21.7 µM (active) in [8].

Consider `NC12CC3CC(CC(C3)C1)C2`, for which the Potency entry in test [2], in test [4], in test [9] and in [8] was “inactive” in each case.

With `Nc1ccc(O)cc1`, the Potency result in test [4], in [5], in test [6] and in [7] was “inactive” each time. Besides, the Potency entry in test [9] is “inactive and 63.5 µM (active)”; in test [8], “inactive and 31.8 µM (active)”.

As to `CC(C)(C)NCC(O)c1cc(O)cc(O)c1` (configuration not stated), the Potency result in [1], in test [2], in test [4], in test [9] and in [8] was “inactive” in each case.
